Data on 9 sequences can be found in paper PMC7862700, “An all-to-all approach to the identification of sequence-specific readers for epigenetic DNA modifications on cytosine”.

What all share (experiment): DAPPL (digital affinity profiling via proximity ligation, sequencing); 10 mM Tris-HCl pH 7.5, 50 mM NaCl, 1 mM DTT, 4% glycerol, room temperature, 30 min; GST-TFs on glutathione beads, 16-mer random dsDNA library, 0.1% formaldehyde crosslink after washing; high values mean tight binding
Holding throughout (conditions): protein: recombinant; tags: N-terminal GST; dsDNA, one strand shown

One experiment concerns the target T1, FLI1 (Homo sapiens, UniProt Q01543 1-452).
T1 sequence: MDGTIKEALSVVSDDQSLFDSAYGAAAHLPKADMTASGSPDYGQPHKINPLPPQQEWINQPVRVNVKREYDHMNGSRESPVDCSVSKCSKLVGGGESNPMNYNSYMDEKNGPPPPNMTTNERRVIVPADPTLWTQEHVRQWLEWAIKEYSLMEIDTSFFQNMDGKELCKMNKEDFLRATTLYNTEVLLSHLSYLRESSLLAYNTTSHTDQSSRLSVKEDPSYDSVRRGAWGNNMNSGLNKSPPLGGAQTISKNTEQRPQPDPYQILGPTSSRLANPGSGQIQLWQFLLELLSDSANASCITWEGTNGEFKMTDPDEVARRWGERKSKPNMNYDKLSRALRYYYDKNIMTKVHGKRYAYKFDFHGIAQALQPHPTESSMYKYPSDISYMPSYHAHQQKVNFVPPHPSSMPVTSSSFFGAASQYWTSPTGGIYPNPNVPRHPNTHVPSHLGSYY
In outline: (§1)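 After expression in yeast as GST fusions, human transcription factors were bound to glutathione beads, DNA-barcoded and mixed with a tag-only sample. The pools were incubated with 200 nmole of a 16-mer random double-stranded DNA library in Tris/NaCl/DTT/glycerol buffer (30 min, room temperature), washed and crosslinked with 0.1% formaldehyde. Proximity ligation with BsaI/T4 ligase ran for 1 h at 37 °C, before PCR amplification and sequencing on an Illumina NextSeq500. Binding signal is a hexamer's read frequency for a factor divided by its frequency for the tag-only sample.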

A further experiment has as its target T2, ELK1 (Homo sapiens, UniProt P19419 1-428).
T2 sequence: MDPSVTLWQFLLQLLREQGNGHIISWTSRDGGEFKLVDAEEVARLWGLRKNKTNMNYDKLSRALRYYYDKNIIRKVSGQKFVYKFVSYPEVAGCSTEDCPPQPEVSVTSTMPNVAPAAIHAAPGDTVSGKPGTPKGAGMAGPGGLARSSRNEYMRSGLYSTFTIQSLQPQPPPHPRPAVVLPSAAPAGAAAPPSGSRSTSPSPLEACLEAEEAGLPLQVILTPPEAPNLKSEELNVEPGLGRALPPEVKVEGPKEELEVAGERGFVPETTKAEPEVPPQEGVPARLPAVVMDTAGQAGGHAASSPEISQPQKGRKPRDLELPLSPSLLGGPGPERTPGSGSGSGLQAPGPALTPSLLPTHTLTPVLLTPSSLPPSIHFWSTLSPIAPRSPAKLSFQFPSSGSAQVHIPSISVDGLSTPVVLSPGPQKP
In outline:
as §1

A further experiment addresses T3, GABPA (Homo sapiens, UniProt Q06546 1-454).
T3 sequence: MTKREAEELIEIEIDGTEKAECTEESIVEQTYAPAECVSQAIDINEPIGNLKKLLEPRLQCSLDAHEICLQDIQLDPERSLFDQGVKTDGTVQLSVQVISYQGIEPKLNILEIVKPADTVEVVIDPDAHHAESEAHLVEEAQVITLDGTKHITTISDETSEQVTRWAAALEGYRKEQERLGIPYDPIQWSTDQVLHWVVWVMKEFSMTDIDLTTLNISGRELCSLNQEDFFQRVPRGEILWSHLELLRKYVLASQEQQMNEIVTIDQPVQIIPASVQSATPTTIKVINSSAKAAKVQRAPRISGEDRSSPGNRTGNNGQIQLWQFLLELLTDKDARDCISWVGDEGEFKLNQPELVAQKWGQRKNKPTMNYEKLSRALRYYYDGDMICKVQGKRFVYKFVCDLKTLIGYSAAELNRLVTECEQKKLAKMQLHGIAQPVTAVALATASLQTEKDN
In outline: as §1

Another experiment deals with T4, ERG (Homo sapiens, UniProt P11308 1-479).
T4 sequence: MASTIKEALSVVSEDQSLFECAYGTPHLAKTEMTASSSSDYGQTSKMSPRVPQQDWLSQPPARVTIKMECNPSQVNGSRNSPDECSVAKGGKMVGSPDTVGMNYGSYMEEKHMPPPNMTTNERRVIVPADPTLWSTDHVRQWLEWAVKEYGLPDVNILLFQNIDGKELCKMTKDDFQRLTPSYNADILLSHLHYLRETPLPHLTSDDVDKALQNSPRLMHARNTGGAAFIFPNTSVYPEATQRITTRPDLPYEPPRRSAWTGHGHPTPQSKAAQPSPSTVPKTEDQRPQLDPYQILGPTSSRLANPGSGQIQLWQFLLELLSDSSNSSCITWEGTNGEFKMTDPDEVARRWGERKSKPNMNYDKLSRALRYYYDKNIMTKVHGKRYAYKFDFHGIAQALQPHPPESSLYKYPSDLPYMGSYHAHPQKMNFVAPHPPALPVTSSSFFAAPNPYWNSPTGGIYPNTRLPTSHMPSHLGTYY
Summed up: as §1

For a further experiment, the target named is ELF1 (Homo sapiens, UniProt P32519 1-619). In outline:
as §1

In the next experiment the target is T5, EHF (Homo sapiens, UniProt Q9NZC4 1-300).
T5 sequence: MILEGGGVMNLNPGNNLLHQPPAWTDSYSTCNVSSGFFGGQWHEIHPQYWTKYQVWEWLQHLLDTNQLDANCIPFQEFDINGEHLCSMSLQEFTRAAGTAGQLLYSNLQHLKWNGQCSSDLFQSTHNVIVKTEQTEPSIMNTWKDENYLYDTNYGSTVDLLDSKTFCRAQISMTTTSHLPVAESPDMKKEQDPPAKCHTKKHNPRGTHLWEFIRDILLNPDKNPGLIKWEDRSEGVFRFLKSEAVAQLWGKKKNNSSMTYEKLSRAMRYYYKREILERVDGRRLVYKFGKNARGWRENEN
In outline:
as §1

A further experiment concerns the target SPIB (Homo sapiens, UniProt Q01892 1-262). In outline: as §1
A further experiment deals with T6, ELK3 (Homo sapiens, UniProt P41970 1-407).
T6 sequence: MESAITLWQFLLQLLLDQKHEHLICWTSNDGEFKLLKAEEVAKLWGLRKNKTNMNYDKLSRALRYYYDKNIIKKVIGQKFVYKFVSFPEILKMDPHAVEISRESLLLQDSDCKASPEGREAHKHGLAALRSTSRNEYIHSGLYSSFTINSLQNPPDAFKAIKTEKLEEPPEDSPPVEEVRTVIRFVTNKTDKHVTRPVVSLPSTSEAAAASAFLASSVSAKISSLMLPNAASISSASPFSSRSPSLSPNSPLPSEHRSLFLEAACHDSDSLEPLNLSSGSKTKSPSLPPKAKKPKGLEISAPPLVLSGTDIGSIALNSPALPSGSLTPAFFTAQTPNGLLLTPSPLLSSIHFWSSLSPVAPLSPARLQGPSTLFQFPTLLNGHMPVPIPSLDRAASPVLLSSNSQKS
In outline: as §1

In the next experiment the target is SPI1 (Homo sapiens, UniProt P17947 1-270). In outline:
as §1

Chain of SPIB (Q01892 whole entry): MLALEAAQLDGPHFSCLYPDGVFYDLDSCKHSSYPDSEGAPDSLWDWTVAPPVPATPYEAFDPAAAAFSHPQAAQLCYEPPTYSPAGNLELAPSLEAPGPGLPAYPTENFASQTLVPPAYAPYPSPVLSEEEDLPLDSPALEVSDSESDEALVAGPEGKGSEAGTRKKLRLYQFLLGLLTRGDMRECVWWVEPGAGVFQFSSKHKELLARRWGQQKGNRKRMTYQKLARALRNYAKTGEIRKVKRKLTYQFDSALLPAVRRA
Chain of ELF1 (P32519 whole entry): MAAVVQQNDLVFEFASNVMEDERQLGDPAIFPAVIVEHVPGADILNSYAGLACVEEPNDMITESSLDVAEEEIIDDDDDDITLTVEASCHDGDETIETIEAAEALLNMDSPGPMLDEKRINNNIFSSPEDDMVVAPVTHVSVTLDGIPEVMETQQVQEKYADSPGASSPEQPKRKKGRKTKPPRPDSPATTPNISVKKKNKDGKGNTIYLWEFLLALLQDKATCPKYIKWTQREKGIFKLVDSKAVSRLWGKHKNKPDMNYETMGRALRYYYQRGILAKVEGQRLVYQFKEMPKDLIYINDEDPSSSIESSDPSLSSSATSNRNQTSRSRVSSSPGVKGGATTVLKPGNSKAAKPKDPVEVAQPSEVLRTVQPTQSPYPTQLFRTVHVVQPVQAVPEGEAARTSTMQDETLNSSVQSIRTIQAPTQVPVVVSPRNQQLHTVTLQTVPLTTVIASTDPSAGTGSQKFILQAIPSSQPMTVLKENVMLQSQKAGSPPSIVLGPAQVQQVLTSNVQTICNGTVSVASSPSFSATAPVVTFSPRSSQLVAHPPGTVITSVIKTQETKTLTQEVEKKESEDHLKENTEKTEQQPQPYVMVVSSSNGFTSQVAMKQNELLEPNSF

In the case of CGGTAT, the binding signal in the experiment with FLI1 is 1.08 fold enrichment (6-mer frequency, TF over GST control); in the experiment with ELK1 it was 1.12 fold enrichment (6-mer frequency, TF over GST control); in the experiment with GABPA it was 1.01 fold enrichment (6-mer frequency, TF over GST control); with ERG, 1.13 fold enrichment (6-mer frequency, TF over GST control); with ELF1, 1.1 fold enrichment (6-mer frequency, TF over GST control); with EHF it was 1.08 fold enrichment (6-mer frequency, TF over GST control). In addition, the binding signal in the experiment with SPIB is 1.07 fold enrichment (6-mer frequency, TF over GST control); in the experiment with ELK3 it was 1.01 fold enrichment (6-mer frequency, TF over GST control).

With TAGAAT, the binding signal is 1.1 fold enrichment (6-mer frequency, TF over GST control) with FLI1; 1.06 fold enrichment (6-mer frequency, TF over GST control) with ELK1; 1.03 fold enrichment (6-mer frequency, TF over GST control) in the experiment with GABPA; 1.03 fold enrichment (6-mer frequency, TF over GST control) with ERG; 1.1 fold enrichment (6-mer frequency, TF over GST control) in the experiment with ELF1; 1.01 fold enrichment (6-mer frequency, TF over GST control) in the experiment with EHF. Further, the binding signal is 1.15 fold enrichment (6-mer frequency, TF over GST control) in the experiment with SPI1 and 1.15 fold enrichment (6-mer frequency, TF over GST control) with ELK3.

As to CAACAA, the binding signal in the experiment with FLI1 is 1.08 fold enrichment (6-mer frequency, TF over GST control); in the experiment with ELK1 it was 1.08 fold enrichment (6-mer frequency, TF over GST control); with GABPA, 1.1 fold enrichment (6-mer frequency, TF over GST control); in the experiment with ERG it was 1.01 fold enrichment (6-mer frequency, TF over GST control); with ELF1, 1.06 fold enrichment (6-mer frequency, TF over GST control); with EHF, 1.05 fold enrichment (6-mer frequency, TF over GST control). Besides, the binding signal with SPI1 is 1.02 fold enrichment (6-mer frequency, TF over GST control); with ELK3, 1.12 fold enrichment (6-mer frequency, TF over GST control).

Consider GGTGTT, for which the binding signal is 1.07 fold enrichment (6-mer frequency, TF over GST control) with FLI1; 1.13 fold enrichment (6-mer frequency, TF over GST control) with ELK1; 1.11 fold enrichment (6-mer frequency, TF over GST control) with GABPA; 1.08 fold enrichment (6-mer frequency, TF over GST control) with ERG; 1.09 fold enrichment (6-mer frequency, TF over GST control) with ELF1; 1.04 fold enrichment (6-mer frequency, TF over GST control) with EHF. In the experiment with SPIB, the binding signal was 1.02 fold enrichment (6-mer frequency, TF over GST control).

TACTGA: the binding signal is 1.03 fold enrichment (6-mer frequency, TF over GST control) with FLI1; 1.08 fold enrichment (6-mer frequency, TF over GST control) with ELK1; 1.06 fold enrichment (6-mer frequency, TF over GST control) with GABPA; 1.03 fold enrichment (6-mer frequency, TF over GST control) with ERG; 1.13 fold enrichment (6-mer frequency, TF over GST control) in the experiment with ELF1; 1.13 fold enrichment (6-mer frequency, TF over GST control) with EHF. The binding signal with SPI1 is 1.02 fold enrichment (6-mer frequency, TF over GST control); in the experiment with ELK3, 1.09 fold enrichment (6-mer frequency, TF over GST control).

On to TTGCGC, for which the binding signal was 1.23 fold enrichment (6-mer frequency, TF over GST control) with FLI1; 1.17 fold enrichment (6-mer frequency, TF over GST control) with ELK1; 1.1 fold enrichment (6-mer frequency, TF over GST control) with GABPA; 1.02 fold enrichment (6-mer frequency, TF over GST control) in the experiment with ERG; 1.1 fold enrichment (6-mer frequency, TF over GST control) with ELF1; 1.12 fold enrichment (6-mer frequency, TF over GST control) in the experiment with EHF. The binding signal was 1.06 fold enrichment (6-mer frequency, TF over GST control) with SPI1 and 1.04 fold enrichment (6-mer frequency, TF over GST control) with ELK3.

As to ATACGG, the binding signal with FLI1 was 1.19 fold enrichment (6-mer frequency, TF over GST control); with ELK1, 1.16 fold enrichment (6-mer frequency, TF over GST control); with GABPA, 1.17 fold enrichment (6-mer frequency, TF over GST control); with ERG it was 1.23 fold enrichment (6-mer frequency, TF over GST control); in the experiment with ELF1 it was 1.19 fold enrichment (6-mer frequency, TF over GST control); with EHF, 1.2 fold enrichment (6-mer frequency, TF over GST control). Further, the binding signal with SPI1 was 1.31 fold enrichment (6-mer frequency, TF over GST control); in the experiment with SPIB, 1.23 fold enrichment (6-mer frequency, TF over GST control); with ELK3 it was 1.23 fold enrichment (6-mer frequency, TF over GST control).

For AAGCAG, the binding signal was 1.1 fold enrichment (6-mer frequency, TF over GST control) with FLI1; 1.14 fold enrichment (6-mer frequency, TF over GST control) with ELK1; 1.13 fold enrichment (6-mer frequency, TF over GST control) in the experiment with GABPA; 1.11 fold enrichment (6-mer frequency, TF over GST control) in the experiment with ERG; 1.12 fold enrichment (6-mer frequency, TF over GST control) with ELF1; 1.12 fold enrichment (6-mer frequency, TF over GST control) with EHF. The binding signal in the experiment with SPI1 was 1.24 fold enrichment (6-mer frequency, TF over GST control); with ELK3 it was 1.23 fold enrichment (6-mer frequency, TF over GST control).

Regarding TTGAGC, the binding signal with FLI1 is 1.22 fold enrichment (6-mer frequency, TF over GST control); with ELK1, 1.01 fold enrichment (6-mer frequency, TF over GST control); with GABPA it was 1.17 fold enrichment (6-mer frequency, TF over GST control); with ERG, 1.12 fold enrichment (6-mer frequency, TF over GST control); in the experiment with ELF1, 1.02 fold enrichment (6-mer frequency, TF over GST control); with EHF, 1.06 fold enrichment (6-mer frequency, TF over GST control). Further, the binding signal with SPIB is 1.11 fold enrichment (6-mer frequency, TF over GST control).
